Experimental data: PubChem BioAssay (NCATS)
Values without a mark were called inactive. The call rests on the fitted dose curve; in most records, active means well fitted curve in the direction sought with a large enough effect; inconclusive means small, poorly fitted or top-dose-only effect, or another doubt; inactive means no such curve, though single readings can be large; an effect the other way counts as inactive or inconclusive. Results filed as inconclusive are left out.

biological target: Cytochrome P450 3A4 (Homo sapiens) (UniProt P08684); assay: qHTS Assay for Activators of Cytochrome P450 3A4 (AID 885); settings: recombinant CYP3A4, Luciferin-PPXE luminescence, 60 min; series mostly up to 57.1 µM; activity change, positive = activation: at the top concentration; further: nearly all actives have a fitted effect of over 65% in size
Outline: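 Human CYP3A4 dealkylates Luciferin-PPXE to luciferin, which luciferase detection converts to light. Substrate was at its KM (25uM), buffer 200mM KPO4, reaction 60 min at RT.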

Chain of Cytochrome P450 3A4 (Homo sapiens) (P08684 whole entry, looked up): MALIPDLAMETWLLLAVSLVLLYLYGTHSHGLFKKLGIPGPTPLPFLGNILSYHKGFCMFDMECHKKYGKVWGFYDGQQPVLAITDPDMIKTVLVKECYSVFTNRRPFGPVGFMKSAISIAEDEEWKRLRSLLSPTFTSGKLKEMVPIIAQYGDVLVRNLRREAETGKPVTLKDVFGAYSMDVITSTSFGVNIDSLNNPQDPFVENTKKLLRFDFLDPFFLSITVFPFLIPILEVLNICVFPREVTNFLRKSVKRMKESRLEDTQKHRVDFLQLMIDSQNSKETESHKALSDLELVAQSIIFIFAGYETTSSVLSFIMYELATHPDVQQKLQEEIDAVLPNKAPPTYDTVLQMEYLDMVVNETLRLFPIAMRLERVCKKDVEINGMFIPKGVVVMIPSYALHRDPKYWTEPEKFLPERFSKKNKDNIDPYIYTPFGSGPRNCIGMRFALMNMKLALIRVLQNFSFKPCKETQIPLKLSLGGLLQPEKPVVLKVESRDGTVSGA

SMILES	activity change, positive = activation
CCCCNc1nc(C)nc2c1nc(-c1ccccc1)n2CC(C)(C)CN(C)C	-76.5%
COCCNc1nc(C)nc2c1nc(-c1ccccc1)n2CCN1CCCCC1	-99%
Cc1nc(NCc2ccccc2)c2nc(-c3ccccc3)n(CCCN(C)C)c2n1	-68%
Cc1nc(NCc2ccccc2)c2nc(-c3ccccc3)n(CCCN3CCOCC3)c2n1	-78%
CCCCNc1nc(C)nc2c1nc(-c1ccccc1)n2CC1CCCN1CC (stereo not given)	-64%
CCCCNc1nc(C)nc2c1nc(-c1ccccc1)n2CCCN1CCCCC1C (stereo not given)	-67.5%
CCCCNc1nc(C)nc2c1nc(-c1ccccc1)n2CCN1CCCC1	-68.1%
CCCn1c(-c2ccc(F)cc2)nc2c(NCCCN3CCOCC3)nc(C)nc21	-87.3%
CCN1CCCC1Cn1c(-c2ccccc2)nc2c(NCc3ccccc3)nc(C)nc21 (stereo not given)	-113%
CCN1CCCC1Cn1c(-c2ccccc2)nc2c(N(CCOC)CCOC)nc(C)nc21 (stereo not given)	-91.1%
Cc1nc(NCc2ccccc2)c2nc(-c3ccccc3)n(CCCN3CCCCC3C)c2n1 (stereo not given)	-90.3%
CCCn1c(-c2ccc(F)cc2)nc2c(N3CCN(CCC(=O)OCC)CC3)nc(C)nc21	-67.6%
Cc1nc(N2CCOCC2)c2nc(-c3ccccc3)n(CCN3CCCCC3)c2n1	-60.5%
Cc1nc(NC2CCCCC2)c2nc(-c3ccccc3)n(CCCN3CCCCC3C)c2n1 (stereo not given)	-64.6%
CCCn1c(-c2ccc(F)cc2)nc2c(N3CCN(CCn4ccnc4)CC3)nc(C)nc21	-103%

biological target: Calcium and integrin-binding protein 1 (Homo sapiens) (UniProt Q99828); assay: Primary qHTS for Identification of Calcium Integrin Binding Protein 1 (CIB1) Competitor (AID 1508620); settings: CIB1-GST / FITC-alphaIIb peptide fluorescence polarization; series mostly up to 114 µM; activity change, negative = inhibition: at the top concentration;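 further: GST tagged CIB1 binding a fluorescein labelled alphaIIb integrin peptide tracer; top concentration of the series differs between compounds; on the % scale 0 is the no-effect control and ±100 the full control effect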
Outline: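 CIB1-GST (1 uM final) and compound incubated 15 min at room temperature before adding FITC-alphaIIb peptide tracer (100 nM final). Competition for binding read by fluorescence polarization (ex 480, em 540) after another 15 min at room temperature.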

Chain of Calcium and integrin-binding protein 1 (Homo sapiens) (Q99828 whole entry, looked up): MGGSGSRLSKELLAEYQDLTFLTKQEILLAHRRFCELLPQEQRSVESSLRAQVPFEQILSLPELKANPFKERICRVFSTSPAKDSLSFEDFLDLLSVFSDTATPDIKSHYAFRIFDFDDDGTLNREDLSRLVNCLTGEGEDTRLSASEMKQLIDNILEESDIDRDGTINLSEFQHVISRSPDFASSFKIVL

SMILES	activity change, negative = inhibition
CCN1CCCC1Cn1c(-c2ccccc2)nc2c(NC3CCCCC3)nc(C)nc21 (stereo not given)	-2.96%
CCCn1c(C)nc2c(N3CCCN(Cc4ccccc4)CC3)nc(C)nc21	1.61%
Cc1nc(NCc2ccccc2)c2nc(-c3ccccc3)n(C3CCN(Cc4ccccc4)C3)c2n1 (stereo not given)	6.87%
CCCn1c(-c2ccc(F)cc2)nc2c(NCCN3CCSCC3)nc(C)nc21	0.842%
CCCn1c(C)nc2c(N(CCN(CC)CC)CCN(CC)CC)nc(C)nc21	-3%
CCCn1c(-c2ccc(F)cc2)nc2c(NC3CCN(Cc4ccccc4)C3)nc(C)nc21 (stereo not given)	3.05%
CCN(CC)CCCC(C)n1c(-c2ccccc2)nc2c(N(CCOC)CCOC)nc(C)nc21 (stereo not given)	-1.28%
CCCn1c(C)nc2c(NCCCN(CCO)CCO)nc(C)nc21	-3.99%
COCCN(CCOC)c1nc(C)nc2c1nc(-c1ccccc1)n2CCCN1CCCCC1C (stereo not given)	-2.39%
CCN1CCCC1Cn1c(-c2ccccc2)nc2c(NCCOC)nc(C)nc21 (stereo not given)	-4.09%
CCCn1c(-c2ccc(F)cc2)nc2c(NCCN3CCOCC3)nc(C)nc21	1.19%
Cc1nc(NC2CCCCC2)c2nc(-c3ccccc3)n(CCN3CCCCC3)c2n1	-2.49%
CCCn1c(C)nc2c(NC(C)CN(C)C)nc(C)nc21 (stereo not given)	2.46%
COCCN(CCOC)c1nc(C)nc2c1nc(-c1ccccc1)n2CCN1CCOCC1	-0.847%
Cc1nc(NCc2ccccc2)c2nc(-c3ccccc3)n(C(C)CN(C)C)c2n1 (stereo not given)	3.71%
CCN(CC)CCn1c(-c2ccccc2)nc2c(NCc3ccccc3)nc(C)nc21	2.8%
CCCn1c(-c2ccc(F)cc2)nc2c(N3CCCN(Cc4ccccc4)CC3)nc(C)nc21	0.131%
CCCn1c(C)nc2c(NCCCN(CC)CC)nc(C)nc21	6.35%
Cc1nc(NCc2ccccc2)c2nc(-c3ccccc3)n(CCN3CCCC3)c2n1	0.814%
CCCn1c(-c2ccc(F)cc2)nc2c(NCC(C)(C)CN(C)C)nc(C)nc21	-0.635%

SMILES	activity change, negative = inhibition
CCN(CC)CCCCn1c(-c2ccccc2)nc2c(N(CCOC)CCOC)nc(C)nc21	-3.01%
CCCCNc1nc(C)nc2c1nc(-c1ccccc1)n2CC(C)(C)CN(C)C	-1.89%
COCCNc1nc(C)nc2c1nc(-c1ccccc1)n2CCN1CCCCC1	-6.35%
Cc1nc(NCc2ccccc2)c2nc(-c3ccccc3)n(CCCN(C)C)c2n1	-3.84%
Cc1nc(NCc2ccccc2)c2nc(-c3ccccc3)n(CCCN3CCOCC3)c2n1	0.704%
CCCCNc1nc(C)nc2c1nc(-c1ccccc1)n2CC1CCCN1CC (stereo not given)	10.9%
CCCCNc1nc(C)nc2c1nc(-c1ccccc1)n2CCCN1CCCCC1C (stereo not given)	0.924%
Cc1nc(N2CCOCC2)c2nc(-c3ccccc3)n(CCCN3CCOCC3)c2n1	1.11%
CCCn1c(C)nc2c(NCCCCN3CCCC3)nc(C)nc21	3.11%
CCCCNc1nc(C)nc2c1nc(-c1ccccc1)n2CCN1CCCC1	-2.58%
CCCn1c(-c2ccc(F)cc2)nc2c(NCCCN3CCOCC3)nc(C)nc21	-0.253%
CCN1CCCC1Cn1c(-c2ccccc2)nc2c(NCc3ccccc3)nc(C)nc21 (stereo not given)	-2.04%
CCN1CCCC1Cn1c(-c2ccccc2)nc2c(N(CCOC)CCOC)nc(C)nc21 (stereo not given)	-2.18%
Cc1nc(NCc2ccccc2)c2nc(-c3ccccc3)n(CCCN3CCCCC3C)c2n1 (stereo not given)	-0.805%
CCCn1c(-c2ccc(F)cc2)nc2c(N3CCN(CCC(=O)OCC)CC3)nc(C)nc21	-0.374%
Cc1nc(N2CCOCC2)c2nc(-c3ccccc3)n(CCN3CCCCC3)c2n1	2.21%
CCCn1c(-c2ccc(F)cc2)nc2c(NCCN3CCCC3)nc(C)nc21	-0.228%
Cc1nc(NC2CCCCC2)c2nc(-c3ccccc3)n(CCCN3CCCCC3C)c2n1 (stereo not given)	-0.177%
CCCn1c(-c2ccc(F)cc2)nc2c(N3CCN(CCn4ccnc4)CC3)nc(C)nc21	-4.44%
Cc1nc(N2CCOCC2)c2nc(-c3ccccc3)n(CCN(C)C)c2n1	1.39%
